Experimental data from PubChem BioAssay (NCI).
The panel holds about 83,000 compounds, 20% with a hit somewhere; the sample as a whole holds those more often.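 Cells were grown in 96-well plates and exposed to the test compound at a single concentration for 48 hours; results are reported as percent growth, with values below 10 considered active.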 Values without a mark were called inactive. Active and inactive are the calls of the source.

What follows are compounds tested on HL-60(TB) leukemia (assay: NCI-60 one-dose screen, 48 h (100 = growth as untreated, 0 = no growth, -100 = all killed)). Conditions: 10 µM unless noted.
Work on Cc1ccc2c(c1)n([O-])c1cc(Cl)ccc1[n+]2=O yielded a growth of 67.8%.
For O=C1c2cccnc2C(=O)c2c1c(C(=O)OCCc1ccccn1)c1ccccn21, the growth was -19.5% (active).
In the case of COc1ccc(C(=O)c2cc(OC)c(C)c(OC)c2)cc1OC(=O)CCl, the growth is reported as -28.5% (active).
COc1cc(C(=O)N2CCN(C(=O)c3cc(OC)c(OCc4ccccc4)cc3N)CC2)c(N)cc1OCc1ccccc1 gave a growth of 112%.
In the case of Clc1nc(Cl)c2ncn(C/C=C\Cn3cnc4c(Cl)nc(Cl)nc43)c2n1, the growth is reported as -70.2% (active).
Cc1ccc(C)c(S(=O)(=O)NC2c3ccccc3Oc3ccccc32)c1 showed a growth of 86.9%.
With COc1cc(-c2csc(NC(=O)Nc3ccc(C(F)(F)F)cc3)n2)cc(OC)c1OC the growth was -13.8% (active).
For COC(=O)c1c2c(c[n+]([O-])c1C)C(=O)C(NCc1ccccc1)=CC2=O, the growth was -34.5% (active).
For OC(CCN1CCCCC1)(c1ccccc1)c1ccccc1, the growth was 130%.
Cc1cc(C(=C2C=CC(=Nc3ccccc3)C=C2)c2ccc(Nc3ccccc3)cc2)ccc1N was tested, and the growth was 5.66% (active).
With CC1(C)CC(=O)CC2(C1)N=C(N)Nc1nc3ccccc3n12 (centres undefined) the growth was 92.5%.
For COc1ccc(/C=N/C2=C(C#N)C(c3ccc(N(C)C)cc3)c3ccc4ccccc4c3O2)cc1 (centres undefined), the growth was 19.6%.
O=[N+]([O-])c1cc(Cl)c2[nH]c3c(Cl)cc([N+](=O)[O-])cc3c2c1 was tested, and the growth was -28.5% (active).
Cc1cc(NCc2cc(Nc3ccnc4cc(Cl)ccc34)ccc2F)nc(Cl)n1 gave a growth of 22.9%.
